{"source": "PubChem BioAssay AID588849", "about": "(Broad Institute, 2011)", "note": "Potency and affinity values are given separately. Calls of active or inactive are those of the source. A call without a number means that no potency is given here. No rule for the calls is given here.", "data": [{"target": "CAAX prenyl protease 2 (Homo sapiens) (UniProt Q9Y256)", "sequence (Q9Y256 whole entry, looked up)": "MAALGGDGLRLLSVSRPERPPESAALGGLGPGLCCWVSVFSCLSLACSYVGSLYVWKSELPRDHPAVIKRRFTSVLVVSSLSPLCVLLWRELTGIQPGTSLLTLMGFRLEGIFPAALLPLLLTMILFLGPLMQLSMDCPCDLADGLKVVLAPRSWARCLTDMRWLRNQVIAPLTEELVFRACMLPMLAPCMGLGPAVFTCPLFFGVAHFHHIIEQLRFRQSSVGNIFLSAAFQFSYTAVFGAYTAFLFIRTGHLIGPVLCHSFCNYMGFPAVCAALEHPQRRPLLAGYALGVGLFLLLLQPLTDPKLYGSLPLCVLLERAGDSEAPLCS", "assay": "inhibition of Ras-converting CAAX protease Rce1 – biochemical, yeast membranes, quenched-peptide fluorescence, cherry-pick, dose response (AID 588849)", "conditions": "yeast membrane fractions expressing human Rce1, quenched-peptide fluorescence, 4 h; series mostly up to 10 µM", "values": [{"smiles": "c1ccc(CCCN2CCN(CCOC(c3ccccc3)c3ccccc3)CC2)cc1", "outcome": "inactive"}, {"smiles": "Cc1nccc2c1[nH]c1ccccc12", "outcome": "inactive"}, {"smiles": "CCOC(=O)[C@@H]1[C@H]2COc3ccc(Br)cc3[C@@H]2N2C(=O)N(c3cccc(C)c3)C(=O)[C@]12C", "outcome": "inactive"}, {"smiles": "Clc1ccc(C[n+]2c(-c3ccccc3)cc(-c3ccccc3)cc2-c2ccccc2)cc1", "outcome": "inactive"}, {"smiles": "C=CC[N+]1(C)CC[C@]23c4c5ccc(O)c4O[C@H]2C(=O)CC[C@@]3(O)[C@H]1C5", "note": "(some centres undefined)", "outcome": "inactive"}, {"smiles": "COCCCn1c(N)c(C(=O)NCc2ccco2)c2nc3ccccc3nc21", "outcome": "inactive"}, {"smiles": "CN1CCN(c2ccc([N+](=O)[O-])c(Sc3nncn3C)c2)CC1", "outcome": "inactive"}, {"smiles": "Cc1ccc(-c2cc(-c3ccccc3)cc(-c3ccccc3)[n+]2-c2ccccc2)cc1", "outcome": "inactive"}, {"smiles": "COc1ccc2c3c([nH]c2c1)C(C)=NCC3", "outcome": "inactive"}, {"smiles": "C=CCn1c(O)c(C(CC)=Nc2ccc(N(CC)CC)cc2)c(=O)[nH]c1=O", "outcome": "inactive"}, {"smiles": "CN1CC(C(=O)c2ccc(Cl)cc2)C(c2ccc(Cl)cc2Cl)C1", "note": "(centres undefined)", "outcome": "inactive"}, {"smiles": "Cc1ccc(-c2nc3ccc(C)cn3c2CC(=O)N(C)C)cc1", "outcome": "inactive"}, {"smiles": "Cc1ccnc(-n2c(-c3ccco3)nc3ccccc3c2=O)c1", "outcome": "inactive"}, {"smiles": "Cc1oc(-c2cccs2)nc1CSCC(=O)N1CCC2(CC1)OCCO2", "outcome": "inactive"}]}]}
